Compound activity from PubChem.
TRHR ag: agonists of human TRH receptor; activation, % at 2 µM; P34981; AID 493084; 360,000 tested, 0.18% active; TRHR cells, calcium flux fluo-8, FDSS agonist mode; note: 0% is about no effect
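Read-out: compound-evoked intracellular calcium rise in TRHR cells, fluo-8 dye, kinetic FDSS fluorescence at 1 s/cycle following a 10-cycle baseline. Cells cultured overnight before dye loading (30 min–1.5 h, RT).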
D1 potentiator: human D1 dopamine receptor positive modulation; HEK293 TREx D1 cells, calcium flux, dopamine EC20 potentiation; potentiation, % at 10 µM; 360,000 tested, 0.036% active; in the data active = potentiation above about 30%; note: 0% is about no effect
Target sequence (P21728 whole entry, looked up): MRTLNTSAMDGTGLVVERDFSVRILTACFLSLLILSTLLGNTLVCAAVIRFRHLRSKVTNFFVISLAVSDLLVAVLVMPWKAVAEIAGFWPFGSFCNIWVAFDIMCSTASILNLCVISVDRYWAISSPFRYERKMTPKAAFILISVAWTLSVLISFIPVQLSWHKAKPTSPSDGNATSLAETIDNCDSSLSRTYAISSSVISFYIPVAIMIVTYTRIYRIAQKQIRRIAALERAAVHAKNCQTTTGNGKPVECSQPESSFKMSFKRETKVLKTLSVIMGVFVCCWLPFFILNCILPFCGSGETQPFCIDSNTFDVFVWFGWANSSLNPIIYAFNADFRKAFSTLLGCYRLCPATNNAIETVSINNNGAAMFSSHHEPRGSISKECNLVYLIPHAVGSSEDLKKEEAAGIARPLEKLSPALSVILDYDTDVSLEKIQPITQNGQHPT
D1 antag: antagonists of human D1 dopamine receptor; P21728; HEK293 TREx D1 cells, calcium flux, dopamine EC80; hits give low values; activity change, negative = inhibition, % at 10 µM; 360,000 tested, 3.2% active; in the data active = activity change below about -30%; note: % is set by controls: 0 for no effect and ±100 for the full control effect
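HEK293 T-REx cells expressing inducible, force-coupled D1 receptor; no-wash Ca dye, 30–90 min RT. Cmpd → 180 s read at 1 Hz → EC80 DA → 180 s read.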
TRHR PAM: allosterically enhances the human TRH receptor. 360,000 tested, 0.66% active. P34981. AID 493056. TRHR cells, fluo-8 calcium fluorescence, EC20 TRH enhancement. enhancement, % at 2 µM; in the data active = enhancement above about 30%; note: 0% is about no effect
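TRHR-expressing cells loaded with fluo-8 calcium dye were read kinetically (ex 480/em 530) during compound addition, then stimulated with an EC20 of TRH (10 nM final). Enhancement of the Gq-mediated intracellular calcium response was scored.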
D1 agonist: activates the human D1 dopamine receptor; P21728; HEK293 T-REx D1 cells, calcium flux, agonist mode; activation, % at 2 µM; 360,000 tested, 1% active; note: 0% is about no effect
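Tetracycline-induced HEK293 TREx D1 cells, force-coupled to calcium signalling, were dye-loaded with a no-wash calcium kit. Compound was pin-added after a 10 s baseline. Fluorescence was read kinetically at 1 cycle/s for 180 s, with calcium rises flagged as agonism.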
Starred values were filed as active, the others as inactive; . = not tested or not shown; ! = not confirmed by another sample. The list is not random: actives were taken first. Their share in the collection is about 4.7%. Cut-off read from the data, not from the text of the source, unless noted: active = activation above about 30%; inactive = the rest.

SMILES	TRHR ag	D1 potentiator	D1 antag	TRHR PAM	D1 agonist
COc1ccccc1NC(=O)Cn1nnc(-c2ccccc2NS(=O)(=O)c2ccccc2)n1	0	2	-15	0	4
Nc1nonc1C(=O)NCCNCc1cc(Br)ccc1OCc1ccc(F)cc1	0	-3	-37*	1	15
NS(=O)(=O)c1ccc(CCNCc2cc(Br)ccc2OCc2ccccc2F)cc1	0	-3	-31*	9	25
COc1cccc(Cn2cccc(NC(=O)NC3CCCCC3)c2=O)c1	-1	-8	-31*	18	1
COC(=O)Nc1ccc(S(=O)(=O)N2CCCc3ccccc32)cc1	0	-2	-38*	-3	5
Cc1cc(C(=O)NC2CCCCC2C)c2ccccc2n1 (configuration not stated)	0	2	14	-2	2
COc1ccc(C(CCN2CCN(c3ccccc3)CC2)c2c(OC)cc(OC)c3c(-c4ccccc4)cc(=O)oc23)cc1 (configuration not stated)	0	-9	-42*	1	4
COc1cccc(C(=O)C2CCCN(Cc3cccn3-c3ccccn3)C2)c1 (configuration not stated)	0	-6	-32*	-1	26
O=S(=O)(Nc1ccc(S(=O)(=O)N2CCOCC2)cc1)c1ccc(Br)cc1	-1	.	-5	9	3
CC(=O)Nc1ccc(NC(=O)CCC(=O)OCC(=O)c2cccc([N+](=O)[O-])c2)cc1	1	-2	-67*	1	3
CCN(c1ccccc1)S(=O)(=O)c1ccc2[nH]cc(C(=O)NCc3ccc(C)cc3)c(=O)c2c1	0	-5	0	5	2
CCOC(=O)C(Cc1ccccc1)NC(=O)CCc1nnc2ccc(N3CCOCC3)nn12 (configuration not stated)	0	-6	-30*	-3	2
Cc1cccc(N/N=C(\C=N\N)C(=O)c2ccc(Br)cc2)c1	0	0	0	0	2
CCc1nn(CC(=O)N2CCN(c3ccc(OC)cc3)CC2)c(=O)c2cc3sccc3n12	0	-4	-4	6	0
CN(C)S(=O)(=O)c1cccc(NC(=O)COC(=O)COc2ccc(Br)cc2)c1	0	-7	-13	-2	7
CC(C)CN1C(=O)c2ccc(C(=O)Nc3ccc(O)cc3C(=O)O)cc2C1=O	0	-9	-76*	-3	3
O=C(N/N=C/C(Br)=C/c1ccccc1)C1CC1	0	-6	-41*	-8	2
O=C(CNC(=O)C1COc2ccccc2O1)N/N=C\c1ccc(Cl)cc1 (configuration not stated)	1	-9	-36*	6	-1
COc1ccc2c(c1)CC(C(=O)NCCN1CCN(c3cccc(Cl)c3)CC1)CO2 (configuration not stated)	0	-2	-47*	-4	24
O=C(CSC(=S)N1CCSCC1)c1ccc(Cl)cc1	2	1	-46*	7	9
OC(COc1ccccc1)CN1CCN(Cc2ccc3c(c2)OCO3)CC1 (configuration not stated)	1	-7	-2	-1	1
O=c1[nH]c(=O)n(Cc2ccccc2)c2nc(-c3ccc(C(F)(F)F)cc3)n(CCO)c12	0	1	-31*	14	10
CC(=O)N1CCCc2cc(S(=O)(=O)N3CCN(c4cccc(C(F)(F)F)c4)CC3)ccc21	0	-5	6	-6	4
CCOc1ccc(S(=O)(=O)N2CCC(C(=O)OCc3cccc(OC)c3OC)CC2)cc1	3	-4	0	-5	22
CCc1ccccc1NC(=S)N(Cc1cccc(C)c1)c1cccnc1	0	1	14	-2	5
SMILES	TRHR ag	D1 potentiator	D1 antag	TRHR PAM	D1 agonist
Cc1nnsc1C(=O)Nc1ccc(S(=O)(=O)N2CCC(C)CC2)cc1	1	-9	-48*	-4	21
CC(C)(C)OC(=O)Cc1nnc(CNC(=O)c2ccccc2)s1	-1	0	-6	-2	2
O=S(=O)(c1ccc2c(c1)OCCO2)N1CCN(S(=O)(=O)c2ccc(F)cc2F)CC1	0	-4	8	1	3
CCN1C(=NCCc2c[nH]c3ccccc23)N[C@@H](c2ccccc2)C(C(=O)OC)=C1C	3	-4	-9	2	49*!
COc1cc(C(=O)Nc2cc(C)ccc2OCc2cc(=O)n3c(C)csc3n2)cc(OC)c1OC	0	3	-3	3	1
Cc1ccc(NC(=O)CN(C)S(=O)(=O)c2cccs2)cc1C	-1	-8	-10	10	9
Cc1ccc2c(c1)C(c1ccccc1)C(=O)O2 (configuration not stated)	0	-1	10	1	2
O=C1CC(=C(c2ccccc2)c2ccccc2)C(=O)N1CCCCN1CCN(c2ccccc2)CC1	0	-11	-57*	20	1
CCOc1ccc(S(=O)(=O)n2cnc(C)c2)cc1	-2	-6	-44*	1	7
Fc1cccc(CSc2nc(NCCc3ccccc3)c3ccccc3n2)c1	2	-5	-46*	24	24
CCCc1ccc(C#N)c(SC2CC(=O)N(c3ccc(OC)cc3)C2=O)n1 (configuration not stated)	0	-2	-45*	8	13
Cc1cccc(-c2nn3c(=O)cc(CN4CCN(S(=O)(=O)c5ccc(Cl)cc5)CC4)nc3s2)c1	0	2	-10	-9	1
N#Cc1c(N)nc(SCc2ccncc2)c(C#N)c1-c1cccs1	0	-4	-34*	-3	4
COc1cc(CN2CCN(C(=O)c3ccc(-c4ccccc4)cc3)CC2)cc(OC)c1OC	0	-4	13	33*	0
Cc1cccc(NC(=O)CSc2cn(CC(=O)N3CCCCCC3)c3ccccc23)c1	-2	-2	7	2	1
Cc1sc2ncn(CC(=O)N3CCN(c4ccccn4)CC3)c(=O)c2c1S(=O)(=O)N1CCC(C)CC1	2	5	-4	-6	3
CC1CCc2nc(NC(=O)c3ccc(N4C(=O)CCC4=O)cc3)sc2C1 (configuration not stated)	0	0	7	10	2
CCCCCCOc1ccc(N2C(=O)CC(SCCN)C2=O)cc1 (configuration not stated)	1	-8	-16	6	64*
S=C(NCCc1ccccc1)N/N=C/c1ccccc1Cl	0	5	-33*	15	5
S=C(NCc1ccccc1)N1CCN(c2ccccc2)CC1	0	-8	-31*	-4	7
C/C(=N\OCC(=O)OCC(=O)N(Cc1ccccc1)C(C)(C)C)c1ccc2c(c1)OCO2	1	-10	-36*	-5	25
CCOC(=O)c1c(C)[nH]c(C)c1S(=O)(=O)NCC(=O)N1CCN(c2ccccc2OC)CC1	-1	0	0	7	4
CN(C(=O)COC(=O)COc1ccc2c(c1)CCC2)c1c(N)n(Cc2ccccc2)c(=O)[nH]c1=O	1	-6	-31*	11	1
NC(=O)C[n+]1cccc2ccccc21	12	-5	-4	-7	45*
